This note sets out measurements from ChEMBL document CHEMBL3988442, “University of Dundee, Small-Polar-MMV Screening Library” (2021).

Out of some 48,000 compounds screened, about 13,000 (27%) showed an effect of 50% or more. The list shows a part of the results.

This experiment deals with Wolbachia pipientis. Description: Anti-Wolbachia Cell-Based Screen. It counts as functional. Also noted: scale not given: in the data most compounds retested in dose-response had high values. Conditions: 5 µM.
Consider `CCCN1CCC(NC(=O)c2ccc(F)cc2I)CC1`, for which the “Percent Effect” value is 3.516%. `Cc1ncc2c(n1)CCCC2NC(=O)c1ccc(Cn2cccn2)cc1` (stereo unspecified): the “Percent Effect” value is on record as 102.9%.

`CN(C)CC(=O)N1Cc2nnn(C)c2C(COCc2ccccn2)C1.O=C(O)C(F)(F)F.O=C(O)C(F)(F)F` (stereo unspecified): the “Percent Effect” value is given as 6.818%. For `N#Cc1cc(CSCCN2CCOCC2)ccc1F` the value was -6.22%; for `Cc1cn2c(n1)CCC(NC(=O)c1ccc(OCC3CC3)nc1)C2` (stereo unspecified), -16.45%; for `Cc1cccc(CO[C@@H]2CO[C@@]3(CCN(S(=O)(=O)N(C)C)C3)C2)n1.O=C(O)C(F)(F)F`, 0.8682%. For `CN1CCCC1CCNC(=O)Nc1ccccc1` (stereo unspecified) the value was 124.8%.

In the case of `CCc1csc(C2CCCN(C(=O)c3ccc(=O)n(C)n3)C2)n1` (stereo unspecified), the “Percent Effect” value is -0.1419%. With `CC1N(c2cnn(C)c2)C(=O)COC12CCN(CC1CC1)CC2.O=C(O)C(F)(F)F` (stereo unspecified), the “Percent Effect” value is listed as 102.9%. `CN(C)CCO[C@@H]1CC[C@H]2[C@H]1OCCN2C(=O)c1ccncc1`: the “Percent Effect” value was 113.2%. With `Cn1c(C(N)=O)cc2c1CN(C(=O)C1CC(=O)N(C(C)(C)C)C1)CC2` (stereo unspecified) the figure was -2.281%.

For the compound `O=C(CS(=O)(=O)Cc1ccc(Br)cc1F)Nc1cn[nH]c1`, the “Percent Effect” value was -22.34%. In the case of `COCCCN1C(=O)CC[C@H]2CN(c3cc(C(N)=O)ccn3)CC[C@H]21`, the “Percent Effect” value turned out to be -7.921%. With `CCOC(=O)CN1CCC(NC(=O)OC(C)(C)C)CC1`, the “Percent Effect” value is on record as -0.4465%.

Turning to `Cc1cnn(CC2CCCCN2C(=O)c2cnc3n[nH]c(C)c3c2)c1` (stereo unspecified), the “Percent Effect” value amounted to 131.8%. As for `CC(c1ccccn1)N(C)Cc1ccc(CCC(C)(C)O)cc1` (stereo unspecified), the “Percent Effect” value is 6.636%. As for `CC(=O)N1CCC(NC[C@H]2Cn3c(-c4ccccc4)cnc3CO2)CC1`, the “Percent Effect” value was -3.853%.

In the case of `Cc1cccc(NS(=O)(=O)c2cc3c(c(C(=O)O)c2)OCCO3)c1`, the “Percent Effect” value was determined as 105.7%.

Take `COCCN1CCc2cc(C(=O)O)c(-c3ccoc3)nc2CC1.O=C(O)C(F)(F)F.O=C(O)C(F)(F)F`: the “Percent Effect” value is on record as -9.804%.

Turning to `Cc1cn2c(n1)CCC(NC(=O)c1nc(C)ncc1Cl)C2` (stereo unspecified), the “Percent Effect” value is -6.875%. As to `COCCC(=O)N1CCC(Nc2ncc(Cl)cn2)CC1`, the “Percent Effect” value was found to be -4.765%.

On to `O=C(NC[C@H]1OC[C@@H]2CCN(c3ncccn3)C[C@@H]21)c1ccnnc1`, for which the “Percent Effect” value is on record as 8.157%. For `CN(C)C(=O)c1ccc2c(c1)N(C)C(CC(=O)NCc1ncc[nH]1)CO2` (stereo unspecified), the “Percent Effect” value is -21.18%. In the case of `CC(C)c1cnc(CN(C)C2CCN(CCc3ccncc3)C2)o1` (stereo unspecified), the “Percent Effect” value is -3.327%. For `O=C(O)C(F)(F)F.O=C(O)C(F)(F)F.c1cncc(-c2ncnc3c2CCN(Cc2ccsc2)CC3)c1` the value was 91.57%; for `Cc1nccn1-c1cc(CNC(=O)C(C)(C)C)ccn1`, 9.207%; for `Cc1cccnc1CC(C)N(C)C(=O)c1ccoc1C` (stereo unspecified), -11.81%. For `CN(C)C(CNCc1nc(-c2ccsc2)no1)c1cccs1` (stereo unspecified) the value was 32.89%; for `CCN(C)Cc1cccc(CNC(=O)CSCc2ccncc2)c1`, 124.3%; for `CN(Cc1ccncc1)C1COC2(CCN(c3ncc(F)cn3)CC2)C1.O=C(O)C(F)(F)F.O=C(O)C(F)(F)F` (stereo unspecified), -12.58%.

For `Fc1ccc(-c2n[nH]cc2-c2ccnc(NCCN3CCCC3)n2)cc1`, the “Percent Effect” value stood at 7.952%.

Regarding `Cc1ccc(C(=O)NCc2ccc(N(C)C)cc2)cn1`, the “Percent Effect” value is given as -15.59%.

Turning to `CCOc1ccnc(N2CCCN(c3nc(CC)ns3)CC2)n1`, the “Percent Effect” value is reported as 2.862%. With `Cc1cc(CN2Cc3ccccc3CC2c2nnc(C)o2)no1` (stereo unspecified), the “Percent Effect” value amounted to 108.3%. On to `Cc1nnc(N2C[C@H](OCCCn3cccn3)[C@H]3OCCC[C@H]32)s1`, for which the “Percent Effect” value is on record as 1.098%. Take `O=C1NCCCCC1NC(=O)C1(c2ccc3c(c2)OCCO3)CCCC1` (stereo unspecified): the “Percent Effect” value was -1.756%. Consider `Cc1nnc(SCCNC(=O)c2cc(S(N)(=O)=O)ccc2F)s1`, for which the “Percent Effect” value is on record as 5.633%. With `Cc1ccc(CNC2(Cc3cc(-c4cccc(O)c4)on3)COC2)o1` the figure was -8.459%; with `Cc1nc(CN(C)C(=O)c2cc(C)sc2NC(=O)C(C)(C)C)no1`, -2.602%. Consider `Cc1ncnc2c1CCN(C(=O)c1ccsc1)CC2`, for which the “Percent Effect” value is listed as -12.52%.

Consider `Cc1cccc(NC(=O)c2cncc(C3CCNCC3)n2)n1`, for which the “Percent Effect” value is listed as 105%.
